The source of these data is ChEMBL document CHEMBL3988442, “University of Dundee, Small-Polar-MMV Screening Library” (2021).

What all share (parameters): scale not given: direction of the effect not stated beside the values
Experiment [1] concerns the target Protein translocase subunit SecA (Escherichia coli (strain K12)) (UniProt P10408). Briefly: Assay to Identify E. coli SecA ATPase Inhibitors. The format is functional. As to conditions: 30 µM.
In experiment [2] the target is T1, Ubiquitin-activating enzyme e1, putative (Leishmania donovani (strain BPK282A1)) (UniProt E9BSI1).
T1 sequence (whole entry): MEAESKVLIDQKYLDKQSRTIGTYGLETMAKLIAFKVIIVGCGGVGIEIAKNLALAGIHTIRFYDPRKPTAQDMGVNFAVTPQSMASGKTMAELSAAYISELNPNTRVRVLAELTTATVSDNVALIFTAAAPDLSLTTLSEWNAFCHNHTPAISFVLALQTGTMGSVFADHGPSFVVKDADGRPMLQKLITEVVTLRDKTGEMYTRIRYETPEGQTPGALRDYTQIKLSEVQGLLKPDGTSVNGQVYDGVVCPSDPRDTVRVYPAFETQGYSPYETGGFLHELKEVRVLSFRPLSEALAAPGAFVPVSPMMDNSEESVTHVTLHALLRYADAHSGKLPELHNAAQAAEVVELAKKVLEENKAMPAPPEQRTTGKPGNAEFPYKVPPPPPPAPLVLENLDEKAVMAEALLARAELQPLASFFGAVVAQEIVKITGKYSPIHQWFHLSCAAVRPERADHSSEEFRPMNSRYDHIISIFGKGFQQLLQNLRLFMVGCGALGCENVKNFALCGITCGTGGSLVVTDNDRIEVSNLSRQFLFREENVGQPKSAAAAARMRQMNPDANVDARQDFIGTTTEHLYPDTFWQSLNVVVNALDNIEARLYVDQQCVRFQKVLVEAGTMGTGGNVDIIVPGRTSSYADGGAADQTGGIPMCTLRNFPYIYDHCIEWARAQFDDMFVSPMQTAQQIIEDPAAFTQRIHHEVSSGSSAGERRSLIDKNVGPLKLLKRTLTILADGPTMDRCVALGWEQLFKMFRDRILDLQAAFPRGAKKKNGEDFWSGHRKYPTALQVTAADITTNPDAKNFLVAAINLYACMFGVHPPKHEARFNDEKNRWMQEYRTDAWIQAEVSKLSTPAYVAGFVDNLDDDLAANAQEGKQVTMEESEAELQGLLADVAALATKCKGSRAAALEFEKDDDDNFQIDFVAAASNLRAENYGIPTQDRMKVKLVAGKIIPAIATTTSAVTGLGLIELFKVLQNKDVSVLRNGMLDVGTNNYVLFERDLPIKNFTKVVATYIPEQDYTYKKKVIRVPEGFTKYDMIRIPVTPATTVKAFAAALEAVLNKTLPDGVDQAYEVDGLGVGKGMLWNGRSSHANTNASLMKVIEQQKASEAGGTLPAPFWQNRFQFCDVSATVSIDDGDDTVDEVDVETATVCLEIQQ
Briefly: Leishmania donovani Ubiquitin Activating Enzyme (LdE1). The class given is functional. As to conditions: 30 µM.

Experiment [3] deals with AMP-activated protein kinase, AMPK (Homo sapiens) (UniProt P54646+O43741+P54619+Q9UGJ0+Q9Y478+Q13131+Q9UGI9). Briefly: AMP-dependent Kinase enzyme assay. An in vitro enzyme assay that detects ADP turnover that is directly proportional to AMPK activity. This uses naive AMPK that is activated during the assay with MK-8722. The class given is functional. As to conditions: 30 µM.

Experiment [4] addresses Sialic acid-binding Ig-like lectin 9 (Homo sapiens) (UniProt Q9Y336). The experiment in a line: Hs-Siglec9 ALPHAscreen SOP 20170721. As to conditions: 10 µM.
The subject of another experiment is Trypanosoma cruzi. The experiment in a line: Trypanosoma cruzi phosphomannomutase and mannose-1-phosphate guanylyltransferase assay. The format is functional. Conditions: 10 µM.
The target of experiment [5] is T2, Arginase-2, mitochondrial (Homo sapiens) (UniProt P78540).
T2 sequence (whole entry): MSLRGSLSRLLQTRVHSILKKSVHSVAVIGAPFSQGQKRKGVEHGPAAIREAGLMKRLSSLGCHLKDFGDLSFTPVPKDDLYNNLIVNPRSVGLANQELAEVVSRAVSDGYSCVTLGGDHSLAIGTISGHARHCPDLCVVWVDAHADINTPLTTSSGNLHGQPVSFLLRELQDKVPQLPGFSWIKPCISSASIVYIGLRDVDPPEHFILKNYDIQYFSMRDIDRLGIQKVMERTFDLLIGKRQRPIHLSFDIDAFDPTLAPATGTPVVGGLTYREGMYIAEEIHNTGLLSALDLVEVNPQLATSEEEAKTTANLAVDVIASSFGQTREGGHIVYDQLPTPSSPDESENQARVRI
The experiment in a line: in vitro enzyme assay to detect the production of urea directly proportional to the activity of Arginase II. Note: in the data most compounds retested in dose-response had high values. The format is functional. As to conditions: 33.3 µM.

Experiment [6] deals with T3, Proteasome subunit beta (Trypanosoma cruzi) (UniProt O96673).
T3 sequence (whole entry): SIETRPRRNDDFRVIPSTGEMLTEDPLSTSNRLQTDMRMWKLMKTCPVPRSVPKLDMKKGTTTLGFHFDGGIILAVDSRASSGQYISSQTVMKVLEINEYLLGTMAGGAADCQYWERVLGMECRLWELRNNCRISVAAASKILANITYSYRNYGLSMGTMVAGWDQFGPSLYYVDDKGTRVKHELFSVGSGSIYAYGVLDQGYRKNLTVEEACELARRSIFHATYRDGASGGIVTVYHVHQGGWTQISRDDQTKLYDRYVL
The experiment in a line: Trypanosoma cruzi proteasome chymotrypsin-like activity (TcProtChymo) assay. Note: in the data most compounds retested in dose-response had high values. The format is functional. As to conditions: 9.37 µM.

For a further experiment, the species on record is Homo sapiens. The experiment in a line: To identify inhibition of the IFN signalling (Jak-Stat) pathway via expression of an eGFP reporter gene under the control of an IFN-stimulated response element (ISRE) containing MxA promoter. The class given is functional. As to conditions: 30 µM. (In general: A reporter such as luciferase makes a cellular process visible.)

In experiment [7] the target is T4, Tyrosyl-tRNA synthetase, putative (Trypanosoma cruzi (strain CL Brener)) (UniProt Q4DSP6).
T4 sequence (whole entry): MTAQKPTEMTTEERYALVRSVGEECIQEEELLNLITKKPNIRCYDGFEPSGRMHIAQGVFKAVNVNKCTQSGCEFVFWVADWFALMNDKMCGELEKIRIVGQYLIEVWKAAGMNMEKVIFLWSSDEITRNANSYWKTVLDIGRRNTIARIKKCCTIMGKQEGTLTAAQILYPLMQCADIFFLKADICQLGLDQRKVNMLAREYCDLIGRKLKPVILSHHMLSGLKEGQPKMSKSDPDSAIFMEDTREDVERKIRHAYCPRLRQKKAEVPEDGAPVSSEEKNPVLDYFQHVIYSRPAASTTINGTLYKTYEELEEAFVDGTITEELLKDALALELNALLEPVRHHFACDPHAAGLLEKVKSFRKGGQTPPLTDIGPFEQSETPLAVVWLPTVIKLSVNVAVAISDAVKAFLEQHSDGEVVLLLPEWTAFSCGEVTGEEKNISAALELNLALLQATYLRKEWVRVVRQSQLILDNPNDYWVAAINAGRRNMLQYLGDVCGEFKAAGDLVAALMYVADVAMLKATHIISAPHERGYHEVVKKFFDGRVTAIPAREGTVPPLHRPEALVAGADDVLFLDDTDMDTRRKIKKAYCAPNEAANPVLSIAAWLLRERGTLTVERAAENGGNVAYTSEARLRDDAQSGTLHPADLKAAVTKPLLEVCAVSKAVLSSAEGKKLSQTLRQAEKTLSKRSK
Briefly: Trypanosoma cruzi tyrosyl tRNA synthetase (TcYRS) _High Tyrosine SOP. Note: in the data most compounds retested in dose-response had high values. The class given is functional. As to conditions: 30 µM.

Experiment [8] concerns the target T4, Tyrosyl-tRNA synthetase, putative (Trypanosoma cruzi (strain CL Brener)). Briefly: Trypanosoma cruzi tyrosyl tRNA synthetase (TcYRS) SOP. Conditions: 30 µM. The format is functional.
Experiment [9] concerns the target Chromo domain-containing protein 1 (Saccharomyces cerevisiae (strain ATCC 204508 / S288c) (Baker's yeast)) (UniProt P32657). Briefly: ScCHD-1 Enzyme Inhibition Assay. Note: in the data most compounds retested in dose-response had high values. The class given is functional. As to conditions: 30 µM.

For some of these results: Entries with a potency or affinity are not part of this list.

Sequence of Protein translocase subunit SecA (Escherichia coli (strain K12)) (P10408 whole entry): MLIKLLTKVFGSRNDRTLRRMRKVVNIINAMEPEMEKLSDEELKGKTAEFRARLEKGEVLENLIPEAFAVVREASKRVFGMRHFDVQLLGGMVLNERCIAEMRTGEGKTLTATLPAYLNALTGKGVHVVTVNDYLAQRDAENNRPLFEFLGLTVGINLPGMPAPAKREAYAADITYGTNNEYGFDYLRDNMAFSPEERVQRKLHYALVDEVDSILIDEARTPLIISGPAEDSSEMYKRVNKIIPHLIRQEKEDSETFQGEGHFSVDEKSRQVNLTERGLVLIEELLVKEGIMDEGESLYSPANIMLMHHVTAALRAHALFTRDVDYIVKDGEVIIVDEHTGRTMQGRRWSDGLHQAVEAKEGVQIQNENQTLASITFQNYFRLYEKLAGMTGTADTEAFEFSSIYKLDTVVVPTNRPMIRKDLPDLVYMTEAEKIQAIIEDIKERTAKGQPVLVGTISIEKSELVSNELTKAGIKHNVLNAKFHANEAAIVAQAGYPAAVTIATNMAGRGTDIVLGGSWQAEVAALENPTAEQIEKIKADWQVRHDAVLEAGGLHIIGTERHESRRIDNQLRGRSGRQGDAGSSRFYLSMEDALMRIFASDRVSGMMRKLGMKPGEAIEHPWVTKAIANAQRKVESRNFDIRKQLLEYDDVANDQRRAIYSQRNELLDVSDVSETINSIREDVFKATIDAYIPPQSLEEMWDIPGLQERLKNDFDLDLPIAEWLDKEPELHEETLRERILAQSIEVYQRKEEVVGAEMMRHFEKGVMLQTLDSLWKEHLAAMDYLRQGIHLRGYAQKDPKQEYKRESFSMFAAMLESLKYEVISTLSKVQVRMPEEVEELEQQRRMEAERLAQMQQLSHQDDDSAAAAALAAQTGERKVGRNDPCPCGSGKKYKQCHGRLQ
Sequence of Sialic acid-binding Ig-like lectin 9 (Homo sapiens) (Q9Y336 whole entry): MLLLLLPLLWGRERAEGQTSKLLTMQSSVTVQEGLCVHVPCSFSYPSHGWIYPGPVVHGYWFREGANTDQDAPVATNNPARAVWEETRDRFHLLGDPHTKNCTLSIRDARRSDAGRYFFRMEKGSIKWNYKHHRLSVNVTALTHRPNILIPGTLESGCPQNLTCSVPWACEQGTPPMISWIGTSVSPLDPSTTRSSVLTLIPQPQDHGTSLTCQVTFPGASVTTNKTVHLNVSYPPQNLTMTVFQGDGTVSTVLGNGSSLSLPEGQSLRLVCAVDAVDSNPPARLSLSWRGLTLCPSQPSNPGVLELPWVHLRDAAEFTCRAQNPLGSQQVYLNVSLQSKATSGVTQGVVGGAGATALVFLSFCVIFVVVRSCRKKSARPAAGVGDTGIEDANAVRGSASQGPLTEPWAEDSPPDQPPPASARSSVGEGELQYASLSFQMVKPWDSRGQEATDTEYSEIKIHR
Sequence of Chromo domain-containing protein 1 (Saccharomyces cerevisiae (strain ATCC 204508 / S288c) (Baker's yeast)) (P32657 whole entry, the tested form may be a part): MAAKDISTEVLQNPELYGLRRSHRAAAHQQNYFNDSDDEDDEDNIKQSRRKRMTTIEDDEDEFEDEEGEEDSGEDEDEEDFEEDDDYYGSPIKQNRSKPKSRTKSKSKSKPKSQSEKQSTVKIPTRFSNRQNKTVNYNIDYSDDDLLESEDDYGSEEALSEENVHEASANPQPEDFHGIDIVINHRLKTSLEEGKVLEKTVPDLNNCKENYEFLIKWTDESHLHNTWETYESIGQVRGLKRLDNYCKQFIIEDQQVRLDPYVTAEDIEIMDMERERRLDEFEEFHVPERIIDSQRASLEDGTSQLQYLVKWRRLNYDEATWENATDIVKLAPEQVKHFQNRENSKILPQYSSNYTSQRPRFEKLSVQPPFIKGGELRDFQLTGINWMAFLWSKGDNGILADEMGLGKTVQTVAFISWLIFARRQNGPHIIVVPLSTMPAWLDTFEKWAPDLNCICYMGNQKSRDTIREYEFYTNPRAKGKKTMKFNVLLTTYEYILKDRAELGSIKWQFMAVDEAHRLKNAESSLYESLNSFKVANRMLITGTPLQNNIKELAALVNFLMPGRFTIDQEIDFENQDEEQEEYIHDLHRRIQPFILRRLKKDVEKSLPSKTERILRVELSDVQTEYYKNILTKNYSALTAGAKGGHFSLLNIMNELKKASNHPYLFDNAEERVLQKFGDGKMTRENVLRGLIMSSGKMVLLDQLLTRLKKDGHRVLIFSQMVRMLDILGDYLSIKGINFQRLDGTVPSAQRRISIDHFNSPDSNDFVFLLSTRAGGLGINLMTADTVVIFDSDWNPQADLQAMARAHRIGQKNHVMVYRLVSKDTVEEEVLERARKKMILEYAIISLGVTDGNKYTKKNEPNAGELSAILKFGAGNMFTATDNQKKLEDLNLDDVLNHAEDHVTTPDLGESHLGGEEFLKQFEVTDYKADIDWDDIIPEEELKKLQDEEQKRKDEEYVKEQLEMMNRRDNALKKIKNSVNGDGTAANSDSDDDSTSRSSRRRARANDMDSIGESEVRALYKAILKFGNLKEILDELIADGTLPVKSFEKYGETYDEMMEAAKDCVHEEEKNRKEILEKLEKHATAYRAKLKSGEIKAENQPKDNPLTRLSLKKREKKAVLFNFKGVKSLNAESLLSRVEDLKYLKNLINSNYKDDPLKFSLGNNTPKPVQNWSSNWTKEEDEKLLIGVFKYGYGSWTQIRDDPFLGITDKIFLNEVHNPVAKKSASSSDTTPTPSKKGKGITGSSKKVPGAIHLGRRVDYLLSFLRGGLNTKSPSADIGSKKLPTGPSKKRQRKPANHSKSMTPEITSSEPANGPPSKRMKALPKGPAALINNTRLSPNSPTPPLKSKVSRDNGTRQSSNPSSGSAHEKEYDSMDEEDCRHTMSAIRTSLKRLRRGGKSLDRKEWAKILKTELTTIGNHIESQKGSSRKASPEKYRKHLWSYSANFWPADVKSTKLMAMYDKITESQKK

As to `NC(=O)c1ccc(N2CCCCC2)c(NC(=O)c2cncc(Br)c2)c1`, the Percent Effect in experiment [1] was -3.53%; in experiment [2], 5.2%; in experiment [3] it was 10.4%; in experiment [4], 12.7%; with Trypanosoma cruzi, 2.06%; in [5], -78.6%. Also, the Percent Effect in experiment [6] was 12.5%; in the experiment filed under Homo sapiens, 35.7%; in experiment [7], 3.23%; in experiment [8], 11.1%; in experiment [9], -2.92%.

Regarding `Cc1cc(CNC(=O)N2CCN(c3nc(C)c(C)s3)CC2)no1`, the Percent Effect was -9.13% in experiment [1]; 18.9% in experiment [2]; -4.31% in [3]; 31.4% in experiment [4]; 9.18% with Trypanosoma cruzi; 45% in experiment [5]. Also, the Percent Effect in [6] is 17.2%; in the experiment listed under Homo sapiens it was 14%; in experiment [7] it was 8.91%; in experiment [8], 15.8%; in experiment [9], -4.46%.

On to `O=C(c1ccnnc1)N1C[C@@H]2CC[C@H](Oc3cccc(F)c3)[C@@H]2C1`, for which the Percent Effect was -4.43% in experiment [1]; -1.35% in experiment [2]; 15.2% in experiment [3]; -2.19% in experiment [4]; -6.13% in the experiment with Trypanosoma cruzi; 1.16% in experiment [5]. The Percent Effect in [6] is 2.34%; in the experiment filed under Homo sapiens, -7.87%; in [7] it was 1.07%; in experiment [8], -3.9%; in experiment [9], -7.63%.

For `CCN1CCN(c2ncc(-c3cc(C)no3)c(-c3ccc(C)s3)n2)CC1`, the Percent Effect is -2.83% in experiment [1]; 4.05% in [2]; 7.99% in experiment [3]; 2.04% in experiment [4]; -5.34% in the experiment with Trypanosoma cruzi; -4.41% in [5]. In addition, the Percent Effect in experiment [6] was 2.18%; in the experiment listed under Homo sapiens, -6.45%; in experiment [7] it was 6.45%; in [8], 11.7%; in experiment [9], -15.6%.

Regarding `O=C(Nc1ccc(CCN2CCC(O)CC2)cc1)C1CCOCC1`, the Percent Effect in [1] is -1.94%; in [2], 2.7%; in [3], -6.78%; in experiment [4], 11.5%; in the experiment on Trypanosoma cruzi, 4.18%; in [5] it was -1.66%. In addition, the Percent Effect is 1.98% in experiment [6]; 3.22% in the experiment listed under Homo sapiens; 5.94% in experiment [7]; 11% in experiment [8]; -3.93% in experiment [9].

For the molecule `CC(C)c1n[nH]c(C2CN(C(=O)C3=COCC3)CCO2)n1` (stereo unspecified), the Percent Effect in [1] is -3.67%; in experiment [2] it was 2.63%; in experiment [3], 1.65%; in experiment [4], 11.9%; with Trypanosoma cruzi it was 0.0934%; in experiment [5] it was 5.4%. Besides, the Percent Effect in [6] is -5.33%; in the experiment filed under Homo sapiens, -8.69%; in experiment [7], 2.46%; in experiment [8], 3.7%; in [9] it was 10.5%.

In the case of `COc1ccc(-c2csc(N)c2C#N)cc1OC`, the Percent Effect in [1] was -2.5%; in experiment [2], 6.67%; in experiment [3], -9.01%; in [4], 5.81%; in the experiment with Trypanosoma cruzi, 4.91%; in [5], -6.16%. In addition, the Percent Effect in [6] is 7.02%; in the experiment filed under Homo sapiens it was 12.1%; in experiment [7] it was 1.06%; in experiment [8], 0%; in experiment [9], -1.98%.

Regarding `CSc1nccn1-c1cccc(C(=O)NCC2CC2)c1`, the Percent Effect in experiment [1] was -4.93%; in [2], 7.89%; in experiment [3] it was 0.0421%; in experiment [4] it was 2.24%; in the experiment with Trypanosoma cruzi it was 6.82%; in [5], -1.44%. The Percent Effect in experiment [6] amounted to 3.13%; in the experiment filed under Homo sapiens it was 2.37%; in experiment [7], 5.42%; in experiment [8], 13.6%; in [9] it was 2.32%.

Take `CC(C)c1nc(C(=O)N2CCOCC2CC(=O)c2ccco2)c[nH]1` (stereo unspecified): the Percent Effect in experiment [1] is 2.93%; in experiment [2], -2.63%; in experiment [3] it was 4.64%; in experiment [4], 2.67%; in the experiment on Trypanosoma cruzi, 0.682%; in experiment [5] it was 0%. For the same molecule, the Percent Effect in experiment [6] is 8.92%; in the experiment listed under Homo sapiens, -8.33%; in experiment [7], 5.32%; in experiment [8] it was 0%; in experiment [9], 1.37%.

Consider `CCn1c(N)nc2cc(C(=O)NCCc3sccc3C)cnc21`, for which the Percent Effect is -4.71% in experiment [1]; -2.74% in experiment [2]; 1.2% in [3]; 24.5% in [4]; 5.29% in the experiment on Trypanosoma cruzi; -2.73% in experiment [5]. Also, the Percent Effect in experiment [6] was 28.6%; in the experiment listed under Homo sapiens it was 8.68%; in [7], 3.23%; in [8], 20%; in [9], -6.44%.

As for `CCc1n[nH]c(C2CN(C(=O)c3cc4c(s3)CCCC4)CCO2)n1` (stereo unspecified), the Percent Effect in [1] was -1.02%; in [2], 20.2%; in [3], 0.0672%; in experiment [4] it was -4.74%; with Trypanosoma cruzi, -6.33%; in experiment [5], -0.76%. For the same molecule, the Percent Effect is 6.96% in experiment [6]; 30.5% in the experiment filed under Homo sapiens; 1.48% in [7]; 8.86% in experiment [8]; -5.65% in [9].
